Measured values as given in the supplement of paper PMC6555819.

Key:
Experiment in all cases: PBM binding z-score (relative to random genomic background probes); higher = stronger binding; sequences stand for … in GC…GCGATTGACAGCGTAGAATGAAGG
[1] = test system: FXR:RXRa (NR concentration 270 nM, RXRa partner concentration 90 nM)
Outline: (§1)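 Ligand-free nuclear receptor dimers were bound for 1 h to custom Agilent 4×180K protein-binding microarrays. Detection used antibodies against each partner (one per run). Binding z-scores rest on regression-normalized fluorescence, with random background probes as the reference.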

[2] = test system: LXRa:RXRa (NR concentration 270 nM, RXRa partner concentration 90 nM)
Outline: as §1

[3] = test system: LXRa homodimer (NR concentration 270 nM)
Outline: as §1

[4] = test system: LXRb:RXRa (NR concentration 270 nM, RXRa partner concentration 90 nM)
Outline: as §1

[5] = test system: LXRb homodimer (NR concentration 270 nM)
Outline: as §1

[6] = test system: PPARa:RXRa (NR concentration 270 nM, RXRa partner concentration 90 nM)
Outline: as §1

[7] = test system: PPARg:RXRa (NR concentration 180 nM, RXRa partner concentration 90 nM)
Outline: as §1

[8] = test system: PPARg:RXRa 270nM:90nM, anti-RXR (NR concentration 270 nM, RXRa partner concentration 90 nM)
Outline: as §1

[9] = test system: PPARg:RXRa 30nM:10nM, anti-RXR (NR concentration 30 nM, RXRa partner concentration 10 nM)
Outline: as §1

[10] = test system: PPARg:RXRa 90nM:30nM, anti-RXR (NR concentration 90 nM, RXRa partner concentration 30 nM)
Outline: as §1

[11] = test system: PPARg:RXRa DBDmut IVT, anti-RXR (DBD mutation: RXRa K156A/R161A, NR concentration 270 nM, RXRa partner concentration 90 nM)
Outline: as §1

[12] = test system: PPARg:RXRa IVT, anti-PPARg (NR concentration 270 nM, RXRa partner concentration 90 nM)
Outline: as §1

[13] = test system: PPARg DBDmut:RXRa IVT, anti-PPARg (DBD mutation: PPARg1 K132A/R137A, NR concentration 270 nM, RXRa partner concentration 90 nM)
Outline: as §1

[14] = test system: PPARg DBDmut IVT, anti-PPARg (DBD mutation: PPARg1 K132A/R137A, NR concentration 270 nM)
Outline: as §1

[15] = test system: PPARg homodimer (NR concentration 180 nM)
Outline: as §1

[16] = test system: PXR:RXRa (NR concentration 270 nM, RXRa partner concentration 90 nM)
Outline: as §1

[17] = test system: PXR homodimer (NR concentration 270 nM)
Outline: as §1

[18] = test system: RARa:RXR (NR concentration 270 nM, RXRa partner concentration 90 nM)
Outline: as §1

[19] = test system: RARa homodimer (NR concentration 270 nM)
Outline: as §1

[20] = test system: RARb:RXRa (NR concentration 270 nM, RXRa partner concentration 90 nM)
Outline: as §1

Sequence | PBM binding z-score [1] | PBM binding z-score [2] | PBM binding z-score [3] | PBM binding z-score [4] | PBM binding z-score [5] | PBM binding z-score [6] | PBM binding z-score [7] | PBM binding z-score [8] | PBM binding z-score [9] | PBM binding z-score [10] | PBM binding z-score [11] | PBM binding z-score [12] | PBM binding z-score [13] | PBM binding z-score [14] | PBM binding z-score [15] | PBM binding z-score [16] | PBM binding z-score [17] | PBM binding z-score [18] | PBM binding z-score [19] | PBM binding z-score [20]
GCTACTAGTTGAAAGGGCAACCGAATGATTCTCG | 0.0739 | 0.67 | -0.0669 | 0.754 | -0.373 | 2.62 | 3.76 | 5.17 | 3.07 | 5.08 | 0.65 | 1.33 | 0.246 | -0.547 | 0.922 | 0.637 | -0.0671 | 1.32 | -0.371 | 1.95
CCGACTGGGGCATAAGGATACCATAAGCCAGCCC | -0.174 | -0.373 | -0.612 | -0.813 | -1.53 | -0.0359 | 1.29 | 1.46 | 0.0303 | 0.707 | 2.56 | 1.93 | -0.873 | -1.29 | -0.477 | -0.797 | -0.877 | -0.463 | 0.0261 | 0.0537
ATCGAAAGGTCGAGGTGAGTTTAGAGAAAGGGAA | 4.34 | 3.68 | -0.00415 | 2.76 | 0.473 | 4.5 | 3.03 | 3.81 | 1.16 | 2.57 | 0.367 | 2.26 | 0.969 | 0.594 | 1.7 | 5.04 | 1.12 | 3.71 | 0.68 | 4.26
TCTTGTAAATCAATAGAGGTTAAGAAAGTGCGCT | 0.793 | 3.32 | 0.658 | 1.86 | 0.26 | 1.86 | 0.0624 | 1.82 | 3.77 | 2.44 | 2.07 | 0.72 | 0.946 | 0.876 | 0.652 | 2.65 | 0.467 | 1.72 | 0.812 | 1.13
TCTCGGAGGACACGAAGGACAGAGCTTTCCAGAG | 0.358 | -0.306 | -0.452 | -0.355 | -1.07 | -0.0833 | 0.271 | 0.836 | 2.13 | 1.3 | 1.14 | 0.0636 | -0.366 | -1.09 | -0.347 | -0.352 | -0.367 | 0.0176 | -1.01 | 1.54
CGAAGTAGGTCATCCAGGACAGTGAATACATTGA | 4.86 | 3.19 | 1.2 | 2.64 | 0.447 | 5.16 | 8.31 | 7.05 | 4.99 | 6.9 | 8.36 | 8.63 | 3.1 | 2.28 | 2.17 | 2.56 | 1.49 | 3.08 | 0.771 | 3.82
AGAATGAGGTTATACGTAGATCAGGGATGAAAGT | 2.37 | 1.9 | 0.0703 | 1.68 | -0.152 | 3.09 | 2.07 | 2.01 | 0.736 | 1.73 | 3.98 | 2.18 | 1.78 | 0.781 | 0.69 | 1.28 | 0.675 | 1.93 | 0.93 | 1.44
ATCGCAAGGTCGACGAGGTGAGTATACACCGTTT | 1.64 | 1.32 | -0.778 | 1.06 | -0.359 | 2.74 | 1.28 | 0.926 | -0.0262 | 0.379 | -0.013 | 1.1 | 0.104 | 0.00511 | 0.0263 | 1.89 | 0.566 | 2.55 | -0.403 | 2.49
CCTACTAGGCCATTCAGAGGTCATTGATCATATG | 3.52 | 4.52 | 7.03 | 4.15 | 1.58 | 4.04 | 3.11 | 3.87 | 1.41 | 3.08 | 5.98 | 5.01 | 1.66 | 0.481 | 2.94 | 4.79 | 3.44 | 4.84 | 1.44 | 3.45
TCATATAGGTAAATGCTAGGTGAAACTCCGATCT | 1 | 0.883 | 0.327 | 0.756 | -0.00744 | 1.4 | 0.976 | 2.12 | 4.01 | 2.96 | 4.38 | 2.75 | 0.957 | 1.1 | 0.711 | 0.57 | 0.499 | 0.959 | 0.953 | 0.548
ACTTACGGGTTAACGAGGTTATAGCACGCGTATA | 2.07 | 2.74 | 0.54 | 2.31 | 0.221 | 3.12 | 1.66 | 2.16 | 0.682 | 1.49 | 1.74 | 2.15 | 0.886 | 1.18 | 1.01 | 2.88 | 0.801 | 2.6 | 0.88 | 1.69
GCTAGCAGGCCATCTGGGTCACTCAATGACGGGC | 0.0876 | -0.178 | -0.882 | -0.232 | -0.896 | 1.7 | 1.31 | 1.36 | -0.319 | 0.57 | 3 | 3.48 | -0.603 | -1.04 | 0.0368 | 0.27 | -0.407 | 0.713 | -0.51 | 1.67
CGAACTAGGTCAGAACGGGACAGTGAAGGATGAT | 0.777 | 0.488 | -0.316 | 0.113 | -0.487 | 3.16 | 5.01 | 4.15 | 1.79 | 3.38 | 6.92 | 7.17 | 2.46 | 2.6 | 1.57 | 0.217 | -0.225 | 0.856 | -0.237 | 2.75
TCATATAGGCAAACAGGTGAAAGTCCGTAAGTTA | 0.489 | 0.602 | -0.0652 | 0.614 | -0.318 | 1.33 | 0.726 | 2.34 | 3.4 | 2.91 | 2.62 | 1.42 | 0.461 | 0.241 | 0.782 | 0.517 | 0.177 | 0.939 | 0.994 | 0.119
